Experimental data taken from PubChem BioAssay AID1345085 (National Center for Advancing Translational Sciences (NCATS), 2018).
Results filed as inconclusive are left out. Calls of active or inactive are those of the source. The call rests on the fitted dose curve; in most records, active means well fitted cell-killing curve with a large enough effect; inconclusive means small, poorly fitted or top-dose-only effect, or effect the other way; inactive means no such curve, though single readings can be large or run the other way.

The molecules below were run on Jar (assay: Confirmatory qHTS for gynecologic anti-cancer compounds from libraries of approved drugs and bioactive compounds). Details: gynecologic cancer cell panel viability, ATPlite luminescence, 48 h; series mostly up to 57.6 µM.
Source text: National Center for Advancing Translational Sciences [NCATS] Assay Overview: Chemotherapeutic drug responses vary from cancer to cancer and from patient to patient. These variations could be caused by a number of factors including patient genomic background, tumor mutations, tumor heterogeneity, and aspects of drug treatment. Chemotherapeutic drug resistance is also a common issue and can lead to ineffective treatment and patient death. Here we have profiled the cell killing effects of thousands of compounds to characterize the responses in three gynecological cancers, identify cancer-selective compounds, and understand the diversity of responses to these compounds from pan-cancer suppressors to single cell line selective compounds. In this assay, we screened a 7,914 compound drug library that included approved drug and bioactive compounds in six ovarian, three cervical, and two placental cancer cell lines using the ATPlite assay for cell viability. ATPlite is a luminescence based assay reliant on the conversion of a luciferase substrate to light in the presence of ATP. As a cytotoxic compound will suppress growth and decrease the number of cells, the concentration of ATP will decrease, and less light signal will be detected in the well. Hits were selected from the primary screen for follow-up confirmation. For the confirmation screens, the ovarian cancer cell lines included CAOV-3, SK-OV-3, SW 626, ES-2, PA-1, and TOV-21G. The cervical cancer cell lines included HeLa, Ca Ski, and C-33 A. The placental cancer cell lines included JEG-3 and JAR. HEK 293T cells were used as the control cell line to determine the selectivity index. The ATPlite assay was used to determine the IC50 values.
Assay Protocol Summary: 1,000 cells in 4 uL of media were dispensed into white, solid bottom 1536-well plates using a Multidrop Combi (Thermo Scientific). The Assay plates were incubated for 16 hours at 37 C with 5% CO2 in assay plates, followed by the addition of 23 nL of DMSO or drug dissolved in DMSO. . Each compound was assayed in 11 concentrations (1:3 dilution) from 57.5 uM to 0.977 nM, using the automated Wako 1536 Pin Tool workstation and incubated at 37 C with 5% CO2 48 hours. 4 uL of ATPlite, the ATP monitoring reagent, was then added to the each well of the assay plates using the Multidrop Combi reagent dispenser followed by incubation for 15 minutes at room temperature. The resulting luminescence was measured using the ViewLux plate reader.
Further: nearly all actives have a fitted effect of over 55% in size.
Potency means the concentration at half of the fitted maximal effect.

| SMILES | Potency |
| --- | --- |
| CCCC(Nc1nc(-c2ccc(NC(=O)NCC)c(OC)c2)ncc1C)c1cccnc1 (stereo not given) | 0.432 µM (active) |
| O=C(Nc1cccnc1)N1CCC(Cc2cccc(Oc3ccc(C(F)(F)F)cn3)c2)CC1 | 9.68 µM (active) |
| CCC1=CC2CN(C1)Cc1c([nH]c3ccccc13)[C@@](C(=O)OC)(c1cc3c(cc1OC)N(C)[C@H]1[C@@](O)(C(=O)OC)[C@H](OC(C)=O)[C@]4(CC)C=CCN5CC[C@]31[C@@H]54)C2 (stereo not given in full) | 0.133 µM (active) |
| Cn1c(=O)c(-c2c(Cl)cccc2Cl)cc2cnc(Nc3cccc(C(=O)O)c3)nc21 | 2.43 µM (active) |
| Cc1nc2ccc(CN(C)c3ccc(C(=O)NC(CCC(=O)O)C(=O)O)s3)cc2c(=O)[nH]1 (stereo not given) | inactive |
| CCOc1ccc(Nc2nc(-c3c(C)nc4ccccn34)cs2)cc1 | 0.0243 µM (active) |
| CC(=O)Nc1cccc(-n2c(=O)n(C3CC3)c(=O)c3c(Nc4ccc(I)cc4F)n(C)c(=O)c(C)c32)c1 | inactive |
| CC(Oc1cc(-n2cnc3ccc(CN4CCN(C)CC4)cc32)sc1C(N)=O)c1ccccc1C(F)(F)F (stereo not given) | 3.06 µM (active) |
| Cn1cnc([N+](=O)[O-])c1Sc1ncnc2nc[nH]c12 | 27.3 µM (active) |
| COCCOc1ccc2c(c1)ncn2-c1ccc2cccc(N3CCC(N)CC3)c2n1 | inactive |
| Cc1cc(Nc2cc(N3CCN(C)CC3)nc(/C=C/c3ccccc3)n2)n[nH]1 | 24.3 µM (active) |
| Cc1cc(SCc2sc(-c3ccc(C(F)(F)F)cc3)nc2C)ccc1OCC(=O)O | inactive |
| CC(C)n1c(/C=C/[C@@H](O)C[C@@H](O)CC(=O)O)c(-c2ccc(F)cc2)c2ccccc21 | 10.9 µM (active) |
| Cc1ccc(NC(=O)c2ccc(CN3CCN(C)CC3)cc2)cc1Nc1nccc(-c2cccnc2)n1 | inactive |
| Cc1nc(N)ncc1-c1nc(N2CCOCC2)c2sc(C(C)(C)O)cc2n1 | 7.69 µM (active) |
| COc1ccccc1N1CCN(CC(O)COc2cccc3ccccc23)CC1 (stereo not given) | inactive |
| Cc1nc(Nc2n[nH]c3c2CN(C(=O)NC(CN(C)C)c2ccccc2)C3(C)C)c2sccc2n1 (stereo not given) | inactive |
| COc1ccc2cc3[n+](cc2c1OC)CCc1cc2c(cc1-3)OCO2 | 4.32 µM (active) |
| CC(C)[C@@H](CS(=O)(=O)C(C)C)N1C(=O)[C@@](C)(CC(=O)O)C[C@H](c2cccc(Cl)c2)[C@H]1c1ccc(Cl)cc1 | 2.73 µM (active) |
| O=c1[nH]c(=O)n([C@H]2C[C@H](O)[C@@H](CO)O2)cc1C(F)(F)F | inactive |

| SMILES | Potency |
| --- | --- |
| CCN1C[C@H](C)n2c(c(O)c3c(=O)n(Cc4ccc(F)c(Cl)c4)nc(C(=O)NC)c32)C1=O | inactive |
| COC(C)(C)CCn1nc(Nc2c(C)cccc2C)c2cnc(Nc3ccc(OCCN4CCCC4)c(F)c3)nc21 | 27.3 µM (active) |
| COc1ccc(OC)c(-c2nnc3ccc(-c4ccc(OC)c(O[C@@H]5CCOC5)c4)nn23)c1 | 12.2 µM (active) |
| Cc1nc(NC(=O)N2CCCC2C(N)=O)sc1-c1ccnc(C(C)(C)C(F)(F)F)c1 (stereo not given) | 12.2 µM (active) |
| Cc1cc(C2CCCCC2)n(O)c(=O)c1 | 8.86 µM (active) |
| COc1c(C)c2c(c(O)c1C/C=C(\C)CCC(=O)OCCN1CCOCC1)C(=O)OC2 | inactive |
| CC[C@@]1(O)C(=O)OCc2c1cc1n(c2=O)Cc2c-1nc1ccccc1c2/C=N/OC(C)(C)C | 0.968 µM (active) |
| O=c1c(-c2ccc(O)cc2)coc2cc(O)cc(O)c12 | inactive |
| COc1cc(N2CCC(N3CCN(C)CC3)CC2)ccc1Nc1ncc(Cl)c(Nc2ccccc2S(=O)(=O)C(C)C)n1 | 17.2 µM (active) |
| CS(=O)(=O)c1ccc(-c2cnc(N)c(C(=O)Nc3ccccc3)n2)cc1 | inactive |
| CC(C)(C)C(=O)OCOP(=O)(COCCn1cnc2c(N)ncnc21)OCOC(=O)C(C)(C)C | 9.68 µM (active) |
| Cc1ccc(C(=O)N(CCCN)C(c2nc3cc(Cl)ccc3c(=O)n2Cc2ccccc2)C(C)C)cc1 (stereo not given) | 0.0153 µM (active) |
| CC(C)C[C@H](NC(=O)[C@H](Cc1ccccc1)NC(=O)c1cnccn1)B(O)O | 0.0485 µM (active) |
| CCCC(=O)O[C@]1(C(=O)CCl)[C@@H](C)C[C@H]2[C@@H]3CCC4=CC(=O)C=C[C@]4(C)[C@@]3(F)C(=O)C[C@@]21C | 43.2 µM (active) |
| O=C1NC(=O)C(c2cnc3ccccn23)=C1c1cn2c3c(cccc13)CN(C(=O)N1CCOCC1)CC2 | inactive |
| CC(C)Oc1ccc(C(=O)NC(CNC(=O)CN(C)C)Cc2ccc(-c3cn4cccc(C(C)O)c4n3)cc2)cc1Cl (stereo not given) | 0.172 µM (active) |
| CNCc1ccc(-c2[nH]c3cc(F)cc4c3c2CCNC4=O)cc1 | inactive |
| CCCCN(CCCC)C(=O)CN1C[C@H](c2ccc3c(c2)OCO3)[C@@H](C(=O)O)[C@@H]1c1ccc(OC)cc1 | inactive |
| Cc1nc(Nc2ncc(C(=O)Nc3c(C)cccc3Cl)s2)cc(N2CCN(CCO)CC2)n1 | 21.7 µM (active) |
| Cc1ccc(C(=O)Nc2ccc(CN3CCN(C)CC3)c(C(F)(F)F)c2)cc1C#Cc1cnc2cccnn12 | 30.6 µM (active) |
